CYP2C9 activ: human CYP2C9 activators, primary screen, biochemical, luminescence; hit rate 1.4% among 96,000; activation factor at 5 µM; recombinant CYP2C9, luciferin-H conversion; stronger effect = higher value; factor 1 = untreated enzyme, 0 = blocked; Cytochrome P450 2C9 (Homo sapiens), P11712;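 active = activation factor of 2 or more for CYP2C9 at a 5 µM dose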;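 note: 0 = sulfaphenazole-blocked wells and 1 = vehicle-only wells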
Target sequence (P11712 whole entry, looked up): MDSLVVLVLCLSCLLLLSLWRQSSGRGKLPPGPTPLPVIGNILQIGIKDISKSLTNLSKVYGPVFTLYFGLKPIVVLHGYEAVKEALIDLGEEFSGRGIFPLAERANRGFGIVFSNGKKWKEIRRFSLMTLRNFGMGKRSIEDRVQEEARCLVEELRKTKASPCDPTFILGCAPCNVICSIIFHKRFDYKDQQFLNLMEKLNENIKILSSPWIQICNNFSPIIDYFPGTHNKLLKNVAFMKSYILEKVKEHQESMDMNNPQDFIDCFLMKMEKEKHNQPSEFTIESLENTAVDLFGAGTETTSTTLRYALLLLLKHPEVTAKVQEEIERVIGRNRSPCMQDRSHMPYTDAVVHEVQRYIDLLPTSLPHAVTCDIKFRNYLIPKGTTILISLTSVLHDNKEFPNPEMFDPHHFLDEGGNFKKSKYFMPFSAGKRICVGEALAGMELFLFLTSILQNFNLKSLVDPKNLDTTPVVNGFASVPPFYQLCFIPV
CYP2C19 activ: human CYP2C19 activators, primary screen, biochemical, luminescence; recombinant CYP2C19, luciferin-H EGE luminescence; stronger effect = higher value; 0 = fully inhibited enzyme, 1 = untreated enzyme; 96,000 tested, under 10 active; activation factor at 5 µM;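 active = activation factor of at least 2 at 5 µM in the primary screen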;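 note: 0 = wells with 2.5 mM tranylcypromine and 1 = vehicle-only wells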
CYP2C9 inh: blockers of cytochrome P450 2C9 activity – biochemical, luminescence, ADME assay, primary screen. hit rate 20% among 96,000. CYP2C9 Supersomes, luciferin-H conversion. P11712. AID 777, 2007. inhibition, % at 5 µM;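 active = blocking of liver enzyme CYP2C9 beyond about 50% at 5 µM, limit read from the data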
Cav3 T inh: Cav3.2 calcium influx blockers – cell-based, Fluo-4 calcium fluorescence, FDSS, MLSMR library, primary screen; AID 449739, 2010; B-score at 10 µM; Voltage-dependent T-type calcium channel subunit alpha-1H (Homo sapiens), O95180; Cav3.2-expressing cells; stronger effect = lower value; hit rate 4% among 100,000;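 active = single-dose well whose peak fluorescence ratio is a statistical outlier from its plate by either plate-standardised score or position-corrected B-score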
CYP2C19 inhib: blockers of cytochrome P450 2C19 activity – biochemical, luminescence, ADME assay, primary screen; inhibition, % at 5 µM; P33261; CYP2C19 Supersomes, luciferin-H EGE luminescence, 30 min; hit rate 21% among 96,000; AID 778, 2007;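 active = CYP2C19 inhibition above a set limit at 5 µM in the primary screen, cut at about 50% in these data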;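 note: plate controls were negative control wells for no effect and 2.5 mM tranylcypromine positive control for full effect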
* marks the source's active call; other numbers are inactive results; nt = no result given. The list is not random: actives were taken first. Their share in the collection is about 27%.

SMILES	CYP2C9 activ	CYP2C19 activ	CYP2C9 inh	Cav3 T inh	CYP2C19 inhib
CCOC(=O)Oc1ccc2oc(=O)cc(C)c2c1	1	0.9	-2	0.49	14
Cc1sc2ncnc(SCC(=O)N3CCC(c4noc5ccc(F)cc45)CC3)c2c1C	0.2	0.4	79*	nt	65*
CCN1CCN(C2=C(Cl)C(=O)N(Cc3ccccc3)C2=O)CC1	nt	nt	nt	1.4	nt
CCn1cc(C(=O)NCC2CCCO2)c(=O)c2cc(S(=O)(=O)N3CCCCCC3)ccc21 (stereo not drawn)	0.4	0.8	57*	0.92	18
CC(=O)N1CCCc2cc(S(=O)(=O)NCCC3=CCCCC3)ccc21	0.9	0.5	11	-0.077	53*
O=C(Nc1c(C(=O)Nc2cccc3ccccc23)cnn1-c1ccccc1)c1ccco1	nt	nt	nt	0.3	nt
CN(C)c1ccc(P(=O)(OCc2ccccc2)C(O)c2cccnc2)cc1 (stereo not drawn)	0.4	0.5	58*	0.13	48
CCOC(=O)N1CCN(C(=O)CN(Cc2ccc(Cl)cc2)S(=O)(=O)c2ccccc2)CC1	0.7	0.6	27	nt	41
COc1ccccc1NC(=O)c1ccc(NC(=O)CSc2nnnn2C)cc1	0.9	0.8	6	0.74	25
CCN(CC)S(=O)(=O)c1cccc2cc(C(=O)O)c(O)cc12	0.3	1	71*	0.45	4
Cc1cc(C)nc(Sc2ccc(/C=C(\C#N)C(=O)Nc3ccccc3)o2)n1	0.6	0.7	42	0.28	31
CCC(Sc1nnc2c3ccccc3n(CC)c2n1)C(=O)Nc1sc2c(c1C#N)CCCC2 (stereo not drawn)	0.5	0.6	52*	-3.6	38
O=C1C2C3CCCC3=C3CCCC3C2C(=O)N1c1ccc(Cl)cc1 (stereo not drawn)	0.5	0.2	54*	nt	75*
CCCCCN=Cc1c(C)[nH]n(-c2nc3ccccc3s2)c1=O	0.3	0.5	73*	0.49	53*
O=C(CSc1cccc[n+]1[O-])c1cc2ccccc2o1	1.1	0.9	-5	-0.0058	7
Cc1ccccc1OC(=O)CCC(=O)OCCCC(F)(F)C(F)(F)F	0.6	0.5	41	-3.3	54*
CCC1(C)Cc2c(c(=O)n(-c3ccccc3)c3ncnc(N)c23)CO1 (stereo not drawn)	1	1.2	-4	0.55	-15
Cc1cccc(NC(=S)N/C(=N/S(=O)(=O)c2ccccc2)c2ccccc2)c1	0.5	0.9	46	-0.14	14
COc1ccc(-c2nnc(-c3cccs3)o2)cc1OC	0.8	0.8	18	0.07	20
Cc1cccc(C)c1N1C(=O)CC(N(O)c2ccccc2)C1=O (stereo not drawn)	0.7	0	30	-0.69	97*
CCOc1cccc(CNn2cnnc2)c1OCc1ccccc1Cl	0.8	0.2	20	-0.81	76*
Cc1cc(N2C3CCC2CC(O)(c2ccc(F)cc2)C3)nc(-c2ccccc2)n1 (stereo not drawn)	0	0.1	100*	-1.7	94*
Cc1ccc(-n2nnnc2Sc2nc([N+](=O)[O-])nn2C)cc1C	nt	nt	nt	0.33	nt
CC(=O)CCc1oc2ccc(NC(C)=O)cc2c1-c1ccc(C)o1	0.8	0.5	21	-0.43	46
Cc1ccc(S(=O)(=O)c2c(C)nn(C(C)(C)C)c2OC(=O)c2ccco2)cc1	0.1	0	86*	nt	99*
SMILES	CYP2C9 activ	CYP2C19 activ	CYP2C9 inh	Cav3 T inh	CYP2C19 inhib
C=CCOC(=O)C1=C[C@@H](c2coc3ccccc3c2=O)C[C@@H](OCc2ccc(CO)cc2)O1	nt	nt	nt	-0.62	nt
COC(=O)C1=C(C(=O)OC)[C@@H]2N(Cc3ccccc3)c3ccccc3[C@@]23C[C@@H](C(=O)OC)N=C3N1	nt	nt	nt	0.15	nt
CCn1c(-c2cc3c(C(F)(F)F)nn(C)c3s2)n[nH]c1=S	0.8	0.7	22	0.32	31
O=C1C(=O)N(CNc2ccccn2)c2ccccc21	1.1	0.9	-5	-0.19	9
Cc1nnc(NC(=O)C2CCCN(S(=O)(=O)c3ccccc3C(F)(F)F)C2)s1 (stereo not drawn)	0.4	0.5	62*	-0.083	51*
Cc1ccc2nc(-c3ccc4c(c3)OCCO4)cc(C(=O)O)c2c1	0.2	0.7	81*	0.43	28
O=c1c([N+](=O)[O-])c(NC2CCCCC2)c2ccccc2n1-c1ccccc1	nt	nt	nt	0.18	nt
CNC(=O)CSc1nnc(-c2ccc(S(=O)(=O)N3CCCC3)cc2)n1-c1cccc(C)c1C	0.1	0.8	88*	0.69	18
Cc1cc(C)nc(Sc2c(C)nn(-c3ccccc3)c2C)n1	0.8	0.1	25	1.2	91*
CCS(=O)(=O)N1CCCC(C(=O)NCc2ccc3c(c2)OCO3)C1 (stereo not drawn)	0.9	0.8	6	0.91	20
Cc1ccc(-c2cc(C(F)(F)F)n3ncc(C(=O)N4CCCc5ccccc54)c3n2)cc1	nt	nt	nt	-0.99	nt
CCC(=O)Nc1ccc(N2CCN(C(=O)c3ccccc3C)CC2)cc1	0.9	1.1	9	0.31	-5
COC(=O)CCSCC(=O)Nc1nnc(C)s1	1.1	1.2	-14	0.61	-18
Fc1ccc(-n2nnc(-c3ncc[nH]3)n2)cc1	nt	nt	nt	-0.046	nt
Cc1nc(SCC(=O)NCc2ccccc2)c2oc3ccccc3c2n1	0.2	0.7	79*	-0.37	30
CC(C)n1c(SCC(=O)Nc2nc3c(s2)CCCC3)nc2c1c(=O)n(C)c(=O)n2C	nt	nt	nt	-2.2	nt
C=CCN(C(=O)Cn1c(C(=O)OC)cc2oc(C)cc21)c1ccccc1	0.5	0.1	48	-0.3	92*
Cc1ccc2[nH]c(=O)c3cc(C(=O)N4CCN(C(=O)c5ccco5)CC4)sc3c2c1	0.9	1	10	nt	-3
Cc1cc(Cl)c(S(=O)(=O)NC2CCCCC2)cc1OCC(=O)Nc1nncs1	nt	nt	nt	-0.13	nt
O=S(=O)(CCc1nc2ccccc2o1)c1ccc2ccccc2c1	2.7*	0.8	-169	-1.8	17
O=C(NCCc1c[nH]c2ccccc12)C1Cc2ccccc2CN1C(=O)c1ccco1 (stereo not drawn)	0.4	0	63*	-1.7	95*
COC(=O)CSc1nc2sc3c(c2c(=O)n1C1CCCCC1)CCN(C)C3	0.5	0.2	52*	nt	78*
O=C(/C=C/c1ccccc1Cl)c1cccnc1	0.9	0.5	13	-0.81	54*
CCCC(=O)OCC(=O)Nc1ccc(OC(F)F)cc1	0.5	0.4	47	0.31	59*
COc1ccc(NC(=O)CSc2nccn2-c2cccc(OC)c2)cc1	0.3	0.4	70*	0.021	59*
COC(=O)c1cc2c(=O)n3cccc(C)c3nc2n(Cc2cccnc2)c1=N	0.8	1	16	nt	0
COc1ccccc1OCC(=O)Nc1ccc(Cl)cc1	nt	nt	nt	-1.5	nt
